Many of the other results were omitted from the sample, so hits are more common in it than they were.
TDP-43 rescue – qHTS of TDP-43 Inhibitors: NCGC Sytravon Library Screen; yeast TDP-43 toxicity rescue, BacTiter-Glo growth, 24 h; Potency, µM (top dose mostly 46.1 µM), hits mostly activators; 45,000 tested, 0.45% active; AID 1347073, 2019; active = well fitted activation curve with a large enough effect; note: 0% is about no effect; nearly all actives have a fitted effect of over 55% in size
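TDP-43-expressing yeast, pregrown in raffinose, seeded at OD600 0.02 in galactose medium with compound for 24 hr at 30 deg C. Growth read by BacTiter-Glo luminescence, so rescue of toxicity appears as activation.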
* marks the source's active call; other numbers are inactive results; i = inactive. Potency is the fitted concentration of half-maximal effect.

SMILES	TDP-43 rescue
O=C(COC(=O)CSc1ccc2ccccc2c1Br)NC1CC1	22µM*
COc1ccc(N2CC(C(=O)Nc3ccc(NC(C)=O)cc3)CC2=O)cc1 (stereo not given)	i
O=C(Nc1cc2c(cc1C(=O)c1ccc(Br)cc1)OCCO2)c1ccc(Cl)cc1	i
Cc1ccc(CN(C(=O)COc2ccc(Cl)c(C)c2)C2CCS(=O)(=O)C2)o1 (stereo not given)	i
CC(CN1CCOCC1)OC(=O)CCc1ccccc1 (stereo not given)	i
CC(OC(=O)c1cnc2ccccc2n1)c1ccccc1Cl (stereo not given)	i
CCOc1ccc(CNC(=O)C2CCN(c3nnc(-n4c(C)ccc4C)s3)CC2)cc1	i
COc1cc(OC)cc(C(=O)N[C@H](C(=O)Nc2nc(-c3ccc(F)c(F)c3)cs2)C(C)C)c1	i
CC(C)(C)C1CCc2c(sc(NC(=O)C3c4ccccc4Oc4ccccc43)c2C(N)=O)C1 (stereo not given)	i
CCCCOc1cccc(C(=O)N(Cc2cccs2)c2ccc(OC)cc2)c1	i
CCc1ccc(NC(=O)CN2C(=O)C(c3ccc(Cl)cc3)=NC23CCCCC3)cc1	i
N/C(=N\OC(=O)c1ccc([N+](=O)[O-])cc1)c1cccnc1	i
COc1ccc(C)cc1NC(=O)c1cc2c(s1)-c1ccccc1SC2	i
COC(=O)c1c(-c2cccs2)csc1NC(=O)COc1ccccc1	i
COc1cc(NC(=O)c2ccc(-c3c(C)noc3C)c3ccoc23)cc(OC)c1OC	i
O=C(NNC(=S)NC(=O)c1ccc(F)cc1)c1cccnc1	i
O=C(Nc1ccc(F)c(Cl)c1)N1CCN(C(=O)c2nsc3ccccc23)CC1	i
O=C(Nc1nc2ccc3ccccc3c2s1)c1ccc(N2CCCCC2)c([N+](=O)[O-])c1	i
O=C(Cc1ccccc1)Nc1ccc(F)cc1	i
Cc1cccc(C)c1NC(=O)Cn1c(=O)n(CCC(=O)NCc2ccc3c(c2)OCO3)c(=O)c2sccc21	i
COc1ccc(-n2nc(C(=O)NCC(=O)N3CCN(Cc4ccccc4)CC3)c3ccccc3c2=O)cc1OC	i
Cc1ccc(CNC(=O)C2CCN(C(=O)c3cnn(-c4ccccc4)c3-n3cccc3)CC2)cc1	i
COc1ccc(NC(=O)c2csnn2)cc1Cl	i
CN(c1nc2ccccc2nc1Cl)S(=O)(=O)c1ccccc1	13µM*
COc1cc(NC(=O)CN2C(=O)C(c3ccc(C)cc3)=NC23CCCCCC3)cc(OC)c1	i
SMILES	TDP-43 rescue
COc1ccc(CC(=O)OCC(=O)N2CCCC(C)C2)cc1 (stereo not given)	i
Cc1ccc(CSc2nnc(-c3ccco3)o2)cc1	13µM*
CCCCSc1nc(C)c(C(C)=O)cc1C#N	6.3µM*
Cn1cc(-c2ccc(C(=O)NCc3cccc(Cl)c3)c3occc23)cn1	i
O=C1COc2cc(S(=O)(=O)NCc3ccco3)c(Cl)cc2N1	i
Cc1ccsc1CN(C(=O)COc1cccc(C)c1C)C1CCS(=O)(=O)C1 (stereo not given)	i
CC1=C(C(=O)Nc2cc(C)cc(C)c2)C2(CCCCC2)OC1=O	i
COc1ccc(Cl)cc1NC(=S)NN1CCOCC1	i
Cc1ccc(-c2noc(CN(C(=O)c3ccc4c(c3)OCO4)C(C)C)n2)cc1	i
Cc1cc(Br)cc2c1N(Cc1ccccc1OC(C)C)C(=O)C2=O	i
N#Cc1ccccc1Cn1c(=O)n(CCCC(=O)NCc2ccc3c(c2)OCO3)c(=O)c2sccc21	i
COc1cccc(CNC(=O)c2oc3ccc4c(c3c2C)C(=O)CC(C)(C)O4)c1OC	i
COc1ccccc1OCc1nnc(-c2ccccc2)o1	i
CCN(CC)CCNC(=O)c1ccc(Cn2c(=O)c3cccn3c3cccnc32)cc1	i
Cc1cccc(N2CCN(C(=O)/C=C/c3cccs3)CC2)c1C	14µM*
COC(=O)c1cccc(NC(=O)c2nsc3ccccc23)c1	i
CN(Cc1ccc(F)cc1)C(=O)C(c1ccccc1)c1ccccc1	i
Cc1cc(Cl)ccc1OCC(=O)N(Cc1sccc1C)C1CCS(=O)(=O)C1 (stereo not given)	i
C=CCSc1nc(C)cc2c1C(=O)OC2	10µM*
CCOc1ccccc1NC(=O)Cn1cnc2c1c(=O)n(C)c(=O)n2C	i
COC(=O)c1cc(Sc2cccc(Cl)c2Cl)ccn1	13µM*
O=C(Nc1ccc(C(F)(F)F)cc1)N1CCC(N2CCCCC2)CC1	i
CNc1cncc(-c2ccc(OC)c(OC)c2)n1	11µM*
CC1CCCN(C(=O)COc2ccc(-c3ccccc3)cc2)C1 (stereo not given)	11µM*
CCc1ccc(OCC(=O)N(Cc2ccc(C)o2)C2CCS(=O)(=O)C2)cc1 (stereo not given)	i
SMILES	TDP-43 rescue
Fc1ccccc1-n1ncc2c1ncn1nc(-c3ccccc3Cl)nc21	i
CCOc1ccc(NC(=O)C2=C(C)C(=O)OC23CCC(C)CC3)cc1 (stereo not given)	13µM*
Cc1ccc(CSC2=Nc3ccccc3C3=NC(CC(=O)NC4CCCCC4)C(=O)N23)cc1 (stereo not given)	i
O=C(Nc1ccc(N2CCOCC2)cc1)c1cc2c(s1)CCCCC2	16µM*
Cc1ccccc1NC(=O)c1c(NC(=O)Cc2ccccc2)sc2c1CCC2	i
CCCN(CCC)c1ccc(C2N=C(N)Nc3nc4ccccc4n32)cc1 (stereo not given)	i
CCN(CC)S(=O)(=O)c1ccc(NC(=O)CSc2ncnc3ccccc23)cc1	22µM*
CCOc1ccccc1NC(=O)c1ccccc1-c1ccccc1	i
Cc1cc(C)c(NC(=O)Cn2c(=O)oc3cc(S(=O)(=O)N4CCCCCC4)ccc32)c(C)c1	i
CC(C)CC(=O)NC(=S)NNC(=O)c1ccc([N+](=O)[O-])cc1	11µM*
COc1ccc(/C=N/NC(=O)Cn2cnc3c2c(=O)n(C)c(=O)n3C)cc1	i
Cc1cc2nc(-c3ccc(NC(=O)c4ccc(OCC(C)C)cc4)cc3)oc2cc1C	i
C/C(=N\Nc1cccc(C(=O)O)c1)c1ccc(Cl)s1	i
Cc1cccc(N2CCN(C(=O)c3ccc4[nH]c(C)c(C)c4c3)CC2)c1C	i
CCCCOCc1cc(CN2CCN(c3cccc(Cl)c3)CC2)c(O)c2ncccc12	i
COC(=O)c1cc2sc(C)cc2n1Cc1nc(-c2cccc(Br)c2)oc1C	i
Cn1c(=O)c2c(ncn2CCOc2ccc(Br)cc2)n(C)c1=O	11µM*
Cc1cnnn1-c1ccc([N+](=O)[O-])cc1	i
O=C(CCCSc1nc2ccccc2s1)NCc1ccc2c(c1)OCO2	13µM*
COc1ccc(Br)c2c1-c1nc(NC(=O)c3cccc(C)c3)sc1C2	i
N/C(Cc1ccc([N+](=O)[O-])cc1)=N\OC(=O)c1ccc2ccccc2c1	8.9µM*
CN(C)c1ccc(C(=O)c2ccccc2C(=O)O)cc1[N+](=O)[O-]	i
COc1ccccc1-c1cc2nc(NCCc3ccncc3)ccn2n1	i
O=C(c1ccc(Cl)c(S(=O)(=O)N2CCCC2)c1)N1CCN(c2ccccc2F)CC1	i
CCC(=O)NC(=S)Nc1ccc(OC)cc1OC	i
SMILES	TDP-43 rescue
COc1ccc(OC)c(NC(=O)CSC2=NN3CCCC(=O)N=C3S2)c1	i
O=C(/C(=C\c1ccccc1)c1nc2ccccc2[nH]1)c1ccc(Cl)cc1	i
CCOC(=O)c1c(NC(C)=O)c2c3c(sc2n1Cc1nc(-c2ccccc2OCC)oc1C)CCCC3	i
CCCCN(CCCC)CC(O)COc1ccc(Br)cc1 (stereo not given)	i
CCCN(CC1CC1)C(=S)Nc1ccccc1F	i
Clc1cccc(N2CCN(c3nc4ccccc4n4nnnc34)CC2)c1	i
